“And” between values parts separate entries of the source, which are not always exact repeats. Equal entries are not always repeated. In all, about 5,500 compounds went through this assay and about 2,000 (36%) were called active. About 18% were inconclusive and are not listed. No stated cut-off is given here; in the data, active means normalized growth mostly below about 0.91 (no sharp cut-off); inconclusive means no clear call, values can overlap the other calls; inactive means mostly above about 0.92. Some of the results follow.
Test: chemical genetic growth profiling, strain panel (AID 1159580);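 further: tested at 20 µM; growth read once vehicle control cultures reached saturation at 30 °C; 1 = growth at the plate median or of vehicle wells; lower values mean less growth of the strain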
Settings: S. cerevisiae deletion strains, growth OD

Measured: normalized growth

NCCc1ccc(O)c(O)c1
inactive: locus YAL013W, strain DEP1, active compounds read low 1 and 0.968 | locus YAL021C, strain ccr4, active compounds read low 1.01 | locus YAL026C, strain drs2, active compounds read low 1 | locus YAL030W, strain snc1, active compounds read low 1.01 | locus YAL040C, strain CLN3, active compounds read low 0.983 | locus YBL061C, strain skt5, active compounds read low 0.998 | locus YBR009C, strain hhf1, active compounds read low 0.978 | locus YBR021W, strain FUR4, active compounds read low 0.999 | locus YBR023C, strain chs3, active compounds read low 1 | locus YBR171W, strain sec66, active compounds read low 0.997 | locus YBR229C, strain ROT2, active compounds read low 1 | locus YBR231C, strain swc5, active compounds read low 0.997 | locus YBR279W, strain paf1, active compounds read low 1 | locus YCL011C, strain gbp2, active compounds read low 0.981 | locus YCL016C, strain dcc1, active compounds read low 0.991 | locus YCL029C, strain bik1, active compounds read low 0.965 | locus YCL061C, strain MRC1 (second series), active compounds read low 0.997 | locus YCL061C, strain MRC1, active compounds read low 0.987 | locus YCL069W, strain vba3, active compounds read low 0.981 | locus YCR088W, strain abp1, active compounds read low 0.995 | locus YDL005C, strain med2, active compounds read low 1 | locus YDL035C, strain GPR1, active compounds read low 1.01 | locus YDL040C, strain nat1, active compounds read low 1.01 | locus YDL074C, strain BRE1, active compounds read low 0.978 | locus YDL101C, strain DUN1, active compounds read low 0.988 | locus YDL134C, strain PPH21, active compounds read low 1.04 | locus YDL185W, strain tfp1, active compounds read low 0.979 | locus YDL192W, strain arf1, active compounds read low 0.995 | locus YDR001C, strain nth1, active compounds read low 1 | locus YDR069C, strain doa4, active compounds read low 0.999 | locus YDR101C, strain arx1, active compounds read low 1.01 | locus YDR137W, strain rgp1, active compounds read low 1.03 | locus YDR150W, strain NUM1, active compounds read low 0.992 | locus YDR159W, strain sac3, active compounds read low 1.03 | locus YDR162C, strain NBP2, active compounds read low 1 | locus YDR195W, strain ref2 1.01 | locus YDR297W, strain sur2, active compounds read low 1 | locus YDR318W, strain mcm21, active compounds read low 0.988 | locus YDR334W, strain swr1, active compounds read low 0.996 | locus YDR335W, strain msn5, active compounds read low 1.01 | locus YDR363W, strain ESC2, active compounds read low 0.998 | locus YDR388W, active compounds read low 1 | locus YDR392W, strain spt3, active compounds read low 0.993 | locus YDR502C, strain sam2, active compounds read low 0.998 | locus YEL003W, strain gim4, active compounds read low 0.977 | locus YEL037C, strain rad23, active compounds read low 1 | locus YEL061C, strain CIN8 (second series), active compounds read low 1.02 | locus YEL061C, strain CIN8, active compounds read low 0.997 | locus YER002W, strain NOP16, active compounds read low 1.01 | locus YER015W, strain faa2, active compounds read low 1.02 | locus YER016W, strain bim1, active compounds read low 1 | locus YER110C, active compounds read low 0.984 | locus YER111C, strain swi4, active compounds read low 0.993 | locus YER155C, strain BEM2 (second series), active compounds read low 1 | locus YER155C, strain BEM2, active compounds read low 1 | locus YER167W, strain BCK2, active compounds read low 0.995 | locus YFR010W, strain ubp6, active compounds read low 0.984 | locus YGL078C, strain dbp3, active compounds read low 1 | locus YGL086W, strain mad1, active compounds read low 0.998 | locus YGL167C, strain pmr1, active compounds read low 1.02 | locus YGL173C, strain kem1, active compounds read low 0.98 | locus YGL227W, strain vid30, active compounds read low 1 | locus YGL240W, strain doc1, active compounds read low 1.01 | locus YGL248W, strain PDE1, active compounds read low 0.961 | locus YGL253W, strain hxk2, active compounds read low 0.989 | locus YGR135W, strain pre9, active compounds read low 0.95 | locus YGR229C, strain SMI1, active compounds read low 1.02 | locus YGR252W, strain gcn5, active compounds read low 1.01 | locus YHR013C, strain ard1, active compounds read low 0.993 | locus YHR027C, strain rpn1, active compounds read low 1 | locus YHR030C, strain SLT2, active compounds read low 1 and 1.04 and 1.03 | locus YHR079C, strain IRE1 (second series), active compounds read low 0.994 | locus YHR079C, strain IRE1, active compounds read low 1.03 and 1.04 | locus YHR094C, strain hxt1, active compounds read low 0.996 | locus YHR129C, strain ARP1, active compounds read low 1.01 | locus YHR142W, strain chs7, active compounds read low 1 | locus YHR200W, strain rpn10, active compounds read low 0.994 | locus YIL066C, strain RNR3, active compounds read low 0.987 | locus YIL073C, strain SPO22, active compounds read low 0.891 | locus YIL125W, strain kgd1, active compounds read low 1 | locus YIR030C, strain dcg1, active compounds read low 0.982 | locus YJL092W, strain hpr5, active compounds read low 1.01 | locus YJL095W, strain BCK1 (second series), active compounds read low 1.01 | locus YJL095W, strain BCK1, active compounds read low 0.972 and 1.03 | locus YJL115W, strain asf1, active compounds read low 1.01 | locus YJL129C, strain trk1, active compounds read low 0.998 | locus YJL134W, strain LCB3, active compounds read low 1 | locus YJL154C, strain vps35, active compounds read low 1.01 | locus YJL164C, strain tpk1, active compounds read low 1.01 | locus YJL166W, strain qcr8, active compounds read low 1 | locus YJL168C, strain set2, active compounds read low 1.01

From PubChem BioAssay AID1159580 (chemical genetic matrix, 2015)
